# “And” between values parts separate entries of the source, which are not always exact repeats. Equal entries are not always repeated. A number with no mark means an inactive call. Inconclusive results are not listed. Where a call stands in place of a potency, no number is given. The source made the active and inactive calls. Unless noted, calls follow the shape of the dose curve; as a rule, active = well fitted curve in the direction sought with a large enough effect; inconclusive = small, poorly fitted or top-dose-only effect, or another doubt; inactive = no such curve, though single readings can be large; an effect the other way counts as inactive or inconclusive.
# How the values were obtained:
# [1] = qHTS Assay for Identifying Gametocytocidal Compounds (AID 743244); also: potency is read from the fitted curve at half-maximal effect;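 as to max response: actives lower the fluorescent signal which means gametocytes are killed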; settings: P. falciparum 3D7 stage III-V gametocytes, alamarBlue, 72 h; max response: stronger effect = lower value
# Summary of the method: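 Late gametocytes (III–V), P. falciparum 3D7; 72 h drug, then 24 h alamarBlue; resazurin reduction read by fluorescence.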
# [2] = qHTS assay for measurement of the activity of small molecule inhibitors on Zika virus induced Caspase-3 activity in human iPSC derived neural progenitor cells (hNPCs) (AID 1224857); settings: hNPCs ZIKV-induced caspase-3/7, Caspase-Glo luminescence, 6 h; series mostly up to 45.7 µM; also: nearly all actives have a fitted effect of over 65% in size
# Summary of the method: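 Caspase-3/7 induction by a 6-hour ZIKV infection was quantified with a luminescent Caspase-Glo 3/7 reagent incubated 30 minutes at room temperature. Compounds were preincubated with hNPCs for 1 hour; inhibition was calculated against uninfected and infected control wells.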
# [3] = qHTS assay for measurement of the activity of small molecule inhibitors on Zika virus induced Caspase-3 activity in human astrocytoma cells (AID 1224859); settings: SNB-19 ZIKV-induced caspase-3/7, luminescence, 6 h; series mostly up to 45.7 µM
# Summary of the method: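 In SNB-19 cells plated at 250 cells/well and grown 16-20 h, compounds were applied 1 h before ZIKV (2 FFU/cell). Six hours later caspase-3/7 luminescence was recorded.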
# [4] = qHTS assay for small molecule agonists of the antioxidant response element (ARE) signaling pathway measured by Nrf2-dependant transcriptional activity - cell viability counter screen (AID 720653; active = well fitted curve in the direction sought with a large enough effect in the repeat runs; an effect the other way counts as inactive or inconclusive); settings: ARE-bla HepG2 viability, CellTiter-Glo ATP luminescence, 16 h; stronger effect = lower value
# Summary of the method: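 ARE-bla HepG2 cells (2,000/well) rested 5 hrs at 37C/5% CO2, then exposed to compounds in DMSO for 16 hrs. Viability was read in the same wells as intracellular ATP by luminescence, 30 min at room temperature after reagent addition.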
# [5] = qHTS assay for cell viability of HEK293 cells (AID 743288); settings: ATP luminescence (CellTiter-Glo), 18 h, stronger effect = lower value; also: nearly all actives have a fitted effect of over 50% in size
# Summary of the method: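 Environmental chemicals tested in qHTS format against parental HEK293 cells; 18 h treatment, 37 C; read-out ATP luminescence (CellTiter-Glo), 30 min RT development.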
# [6] = qHTS assay for cell viability of the p53RE-bla HCT-116 cell line (AID 743292); settings: p53RE-bla HCT-116 viability, ATP luminescence, 16 h; series mostly up to 95 µM; also: nearly all actives have a fitted effect of over 55% in size
# Summary of the method: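 CellSensor p53RE-bla HCT-116 cells, 4,000/well, preincubated 5 h at 37 C, then exposed to compounds in DMSO for 16 h at 37 C. Viability read as CellTiter-Glo luminescence (intracellular ATP) after 30 min at room temperature.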
structure (smiles),measurement,setting,value
Cc1cc(CC(=O)O)c(C)n1-c1ccc(Cl)cc1,max response,[1],-9.92%
same,Potency,[2],inactive
same,outcome,[3],inactive
C[N+]12CCC(CC1)C(OC(=O)C(O)(c1ccccc1)c1ccccc1)C2 (stereo not given),max response,[1],-5.86%
same,Potency,[2],inactive
same,outcome,[3],inactive
O=C(CCCN1CC=C(n2c(=O)[nH]c3ccccc32)CC1)c1ccc(F)cc1,max response,[1],7.51%
same,Potency,[2],inactive
same,outcome,[3],inactive
CN(C)CCOC(c1ccc(Cl)cc1)c1ccccn1 (stereo not given),max response,[1],1.88%
same,Potency,[2],inactive
same,outcome,[3],inactive
CC[C@]12CCCN3CCc4c(n(c5ccccc45)C(=O)C1)[C@@H]32,max response,[1],3.35%
same,Potency,[2],inactive
same,outcome,[3],inactive
CN1CCC(OC(c2ccccc2)c2ccccc2)CC1,max response,[1],-7.17%
same,Potency,[2],inactive
same,outcome,[3],inactive
NC(=O)n1c(O)c(C(=O)c2cccs2)c2cc(Cl)ccc21,max response,[1],-6.13%
same,Potency,[2],inactive
same,outcome,[3],inactive
C/C=C/C=N/NC(=O)c1ccncc1,max response,[1],-5.06%
same,Potency,[2],inactive
same,outcome,[3],inactive
C[C@H]1O[C@@H](O[C@H]2CC[C@@]3(C)[C@H](CC[C@@H]4[C@@H]3C[C@@H](O)[C@]3(C)[C@@H](C5=CC(=O)OC5)CC[C@]43O)C2)C[C@H](O)[C@@H]1O[C@H]1C[C@H](O)[C@H](O[C@H]2C[C@H](O)[C@H](O[C@@H]3O[C@H](CO)[C@@H](O)[C@H](O)[C@H]3O)[C@@H](C)O2)[C@@H](C)O1,max response,[1],-0.158%
same,Potency,[2],inactive
same,outcome,[3],inactive
NC1CCN(c2nc3c(cc2F)c(=O)c(C(=O)O)cn3-c2ccc(F)cc2F)C1 (stereo not given),max response,[1],-5.91%
same,Potency,[2],inactive
same,outcome,[3],inactive
CC1(COc2ccc(CC3SC(=O)NC3=O)cc2)CCCCC1 (stereo not given),max response,[4],-9.6%
same,max response,[1],2.09%
same,max response,[5],-6.86%
same,Potency,[2],inactive
same,outcome,[3],inactive
CCc1nn(CCCN2CCN(c3cccc(Cl)c3)CC2)c(=O)n1CCOc1ccccc1,max response,[1],-8.53% and -14%
same,Potency,[2],inactive
same,outcome,[3],inactive
CN(C)C(=O)Nc1ccc(Cl)c(Cl)c1,max response,[4],12.2%
same,max response,[1],-3.3%
same,max response,[5],-11.4%
same,outcome,[6],inactive
same,Potency,[2],inactive
same,outcome,[3],inactive
CCCCCCCCCCCCCC[N+](C)(C)Cc1ccccc1,Potency,[1],8.91 µM (active)
same,Potency,[2],inactive
same,outcome,[3],inactive
OC(C#CCN1CCCC1)(c1ccccc1)c1ccccc1,max response,[1],-3.1%
same,Potency,[2],inactive
same,outcome,[3],inactive
CN(C)CCOC(=O)C(c1ccccc1)C1(O)CCCC1 (stereo not given),max response,[1],1.53%
same,Potency,[2],inactive
same,outcome,[3],inactive
CCN[C@@H]1C[C@H](N)[C@@H](OC2OC(CN)=CCC2N)[C@H](O)[C@H]1O[C@H]1OC[C@](C)(O)[C@H](NC)[C@H]1O (stereo not given in full),max response,[1],13.5%
same,"activity change, negative = inhibition",[2],22% [at 0.568 µM]
same,"activity change, negative = inhibition",[3],15.8% [at 0.568 µM]
O=C(Nc1ccccc1)OCC(CN1CCCCC1)OC(=O)Nc1ccccc1 (stereo not given),max response,[1],3.58%
same,Potency,[2],inactive
same,outcome,[3],inactive
CN1CCN(c2c(F)cc3c(=O)c(C(=O)O)cn4c3c2SCC4)CC1,max response,[1],9.27%
same,Potency,[2],inactive
same,outcome,[3],inactive
O[C@@H](c1cc(C(F)(F)F)nc2c(C(F)(F)F)cccc12)[C@H]1CCCCN1,Potency,[1],1.05 µM (active)
same,Potency,[2],inactive
same,outcome,[3],inactive
CC(C(=O)O)c1cccc(Oc2ccccc2)c1 (stereo not given),max response,[1],17.6%
same,Potency,[2],inactive
same,outcome,[3],inactive
C#C[C@]1(O)CC[C@H]2[C@@H]3CCc4cc(OC)ccc4[C@H]3CC[C@@]21C,max response,[1],-2.6%
same,Potency,[2],inactive
same,outcome,[3],inactive
CC(=O)OCC1=C(C(=O)O)N2C(=O)[C@@H](NC(=O)CSc3ccncc3)[C@H]2SC1,max response,[1],-9.74%
same,Potency,[2],inactive
same,outcome,[3],inactive
CCC(CC)(CC(=O)Nc1cccc(/C=C/c2nc(C3CCC3)cs2)c1)C(=O)O,max response,[1],48.4%
same,Potency,[2],inactive
same,outcome,[3],inactive
CC(C)Cc1ccc(CC(=O)O)cc1,max response,[1],6.47%
same,Potency,[2],inactive
same,outcome,[3],inactive
CCCCN1C[C@H](O)[C@@H](O)[C@H](O)[C@H]1CO,max response,[1],2.05%
same,Potency,[2],inactive
same,outcome,[3],inactive
Cc1ccc(S(=O)(=O)NC(=O)NC2CCCC2)cc1,max response,[1],3.98%
same,Potency,[2],inactive
same,outcome,[3],inactive
Cc1cc(C)cc(OCC2CNC(=O)O2)c1 (stereo not given),max response,[1],-6.82%
same,Potency,[2],inactive
same,outcome,[3],inactive
O=C(O)CCNC(=O)c1ccccc1,max response,[1],7.27%
same,Potency,[2],inactive
same,outcome,[3],inactive
COc1ccc(/C=N/NC(=O)c2ccncc2)cc1OC,max response,[1],-3.84%
same,Potency,[2],inactive
same,outcome,[3],inactive

# Reference: PubChem BioAssay (NCATS)
